# TGFb SMAD3 inh – inhibitors of TGF-b signaling | HepG2 CAGA-GFP TGF-b/SMAD3 reporter, GFP fluorescence, 18 h; TGF-beta stimulated, 500 pg/mL final | Potency, µM (top dose mostly 46.1 µM), without a hit: at the highest dose activity, negative = inhibition, hits mostly inhibitors | 410,000 compounds, 1.2% hits; further: on the % scale 0 is the no-effect control and ±100 the full control effect; nearly all actives have a fitted effect of over 65% in size
#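 Inhibition was scored as loss of TGF-beta-induced (500 pg/mL final, 18 hours, 37 degrees C) GFP in HEPG2 cells carrying a CAGA-GFP reporter, in DMEM with 1% FBS. Well GFP was summed per cell; Activity was normalised to unstimulated and stimulated DMSO wells, then concentration-response fitting.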
# VP16 counter – counter-screen for ROR gamma inhibitors: Gal4-VP16 reporter. Drosophila S2 Gal4-VP16 UAS-luciferase, luminescence, 20 h. Potency, µM (doses to about 53.6 µM), for the others: at the highest dose activity, negative = inhibition, most hits filed as inhibitors. 310,000 compounds, 3.5% hits. AID 2546;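 further: Gal4-VP16 expression switched on by copper sulfate through the metallothionein promoter; on the % scale 0 is the no-effect control and ±100 the full control effect; nearly all actives have a fitted effect of over 50% in size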
# RORgamma inh – ROR gamma (mouse) transcription inhibition; Potency, µM (highest dose often 53.6 µM), inactives show at the highest dose activity change, negative = inhibition, actives largely listed as inhibitors; 310,000 compounds, 5.4% hits; P51450; Drosophila S2 Gal4-RORgamma UAS-luciferase reporter, 20 h; further: on the % scale 0 is the no-effect control and ±100 the full control effect; nearly all actives have a fitted effect of over 60% in size
# Target sequence (P51450 whole entry, looked up, the tested form may be a part): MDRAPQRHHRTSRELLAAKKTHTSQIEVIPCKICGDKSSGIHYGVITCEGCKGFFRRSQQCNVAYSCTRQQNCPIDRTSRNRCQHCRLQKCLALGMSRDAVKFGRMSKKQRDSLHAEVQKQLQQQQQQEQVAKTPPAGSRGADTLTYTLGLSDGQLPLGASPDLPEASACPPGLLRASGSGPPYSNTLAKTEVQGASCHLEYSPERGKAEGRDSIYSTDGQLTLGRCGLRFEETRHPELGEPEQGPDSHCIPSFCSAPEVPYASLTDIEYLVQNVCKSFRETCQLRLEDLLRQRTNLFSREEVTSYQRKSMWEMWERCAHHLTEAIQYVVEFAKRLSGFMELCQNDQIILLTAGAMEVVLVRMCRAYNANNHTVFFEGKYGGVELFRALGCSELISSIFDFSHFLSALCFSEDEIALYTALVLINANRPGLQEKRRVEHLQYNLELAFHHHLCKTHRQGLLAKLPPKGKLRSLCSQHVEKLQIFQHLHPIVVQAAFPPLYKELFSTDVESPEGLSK
#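 Drosophila Schneider cells stably carrying a metallothionein-driven Gal4 DBD–ROR gamma fusion and a UAS-Photinus luciferase reporter were exposed to compound for 1 hr, then induced with copper sulfate (700 uM final) for 20 hr at ambient temperature before luminescence reading.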
# ATXN2 expr inh – ATXN2 expression inhibition; HEK-293 ATXN2-luciferase reporter, luminescence, 24 h; Potency, µM (titrated, usually from 57 µM), for inactives: at the top dose activity change, negative = inhibition, hits mostly inhibitors; 360,000 compounds, 0.72% hits; further: on the % scale 0 is the no-effect control and ±100 the full control effect; nearly all actives have a fitted effect of over 55% in size
#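 ATXN2-luciferase reporter cells (luciferase flanked by upstream and downstream ATXN2 gene portions) were treated 24 h at 37 °C with compounds at up to 57 uM. SteadyGlo luminescence gave expression; GF-AFC fluorescence gave viability.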
# ATXN viability – reduces viability in counter-screen for ATXN expression inhibitors | S2 cells (HEK-293 line with an ATXN2-luciferase reporter) viability, CellTiter-Fluor protease fluorescence, 24 h | Potency, µM (highest dose often 56.7 µM), usual class: cytotoxic | AID 651635 | 400,000 compounds, 0.49% hits; further: nearly all actives have a fitted effect of over 40% in size
# HepG2 tox – kills HepG2 cells in TGF-b inhibitor counter-screen; HepG2 CAGA-GFP viability, ATP luminescence, 18 h; Potency, µM (doses to about 46.1 µM), for inactives: top-dose activity change, negative = cytotoxicity, hits mostly cytotoxic; 410,000 compounds, 0.76% hits; AID 588856
#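 HepG2 CAGA-GFP cells (1000/well, DMEM with 1% FBS) received compound, then TGF-beta at 500 pg/mL final, and were incubated 18 hours at 37 degrees C. Viability was read by CellTiter-Glo luminescence. Media-only wells were set as complete cell-killing and DMSO as no toxicity.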
# An asterisk follows results filed as active; i = inactive; ? = inconclusive; / = no result shown. In the library only some 6.3% were active in any assay of this set; here they are far more common. The call rests on the fitted dose curve; in most records, active means well fitted curve in the direction sought with a large enough effect; inconclusive means small, poorly fitted or top-dose-only effect, or another doubt; inactive means no such curve, though single readings can be large; an effect the other way counts as inactive or inconclusive. Potency means the concentration at half of the fitted maximal effect.
SMILES,TGFb SMAD3 inh,VP16 counter,RORgamma inh,ATXN2 expr inh,ATXN viability,HepG2 tox
COc1cc(OC)cc(C(=O)Nc2nnc(NC(=S)Nc3ccccc3)s2)c1,-18%,?,0.63µM*,-7%,i,-3%
O=C(CCc1ccccc1)NC(=S)Nc1cccc(C(=O)O)c1,-6%,-20%,-33%,10%,i,1%
CCCCN(CCCC)C(=S)[S-].CCCCN(CCCC)C(=S)[S-].[Zn+2],/,/,/,/,8.9µM*,/
COc1cc[n+]([O-])cc1[N+](=O)[O-],-5%,/,/,-11%,i,-8%
COc1ccc(CN2CCCN(CC(=O)Nc3cc(C)ccc3C)S2(=O)=O)cc1,?,/,/,-16%,i,-14%
O=C(CCNC(=O)c1ccco1)Nc1nc2ccccc2s1,-9%,/,/,34%,i,24%
O=C1c2ccccc2C(=O)c2cc(S(=O)(=O)Nc3cccc4cccnc34)ccc21,/,-93%,0.89µM*,/,/,/
S=C(Nc1cccnc1)Nc1ccccc1Br,25%,-8%,-13%,-5%,i,-60%
Cc1ccc(/C=N/n2c(-c3ccc(Cl)cc3)n[nH]c2=S)o1,14%,-30%,6.3µM*,3%,?,-16%
CCOc1cc(/C=C2\SC(=S)N(NS(=O)(=O)c3ccccc3)C2=O)ccc1O,3%,6%,-3%,/,11µM*,-23%
O=C(N/N=C/c1ccccn1)c1cc(-c2ccc(Cl)cc2)nc2ccccc12,?,0.71µM*,0.4µM*,?,i,-35%
Cc1ccccc1N(CC(=O)NC1CCCCC1)C(=O)CCC(=O)Nc1nccs1,-11%,2%,32%,0%,i,-1%
COc1ccc(/C=N/NC(=O)CCn2cnc(-c3ccccc3)c2-c2ccccc2)cc1OC,?,13µM*,?,?,?,9%
CCCCOC(=O)NC1CCc2cc(OC)c(OC)c(OC)c2-c2ccc(SC)c(=O)cc21 (configuration not stated),-80%,/,/,1%,0.038µM*,0%
O=[N+]([O-])c1cccnc1S(=O)(=O)c1ccccc1,11µM*,7.1µM*,8.9µM*,-31%,?,3.5µM*
Cc1c(C#N)c(NC(=O)CCl)n(Cc2cccs2)c1C,13µM*,?,-13%,?,/,-81%
COc1cccc(NC(=O)C(OC(=O)c2ccc([N+](=O)[O-])o2)c2ccccc2)c1 (configuration not stated),?,-28%,14µM*,1%,i,-37%
CNC(=O)c1cc2c(=O)n3cc(C)ccc3nc2n(Cc2ccco2)c1=N,/,?,11µM*,/,/,/
Cn1cc(C(=O)N/N=C/C=C/c2ccccc2)ccc1=O,9%,?,?,9%,i,-8%
COc1ccc2nc(NC(=O)CN3C(=O)NC4(CCCCC4)C3=O)sc2c1,1%,-11%,?,6%,?,4.5µM*
O=C(N/N=C/C=C/c1ccc(Br)cc1)C(O)c1ccccc1 (configuration not stated),3%,?,11µM*,/,i,-1%
O=C(Nc1ccc([N+](=O)[O-])cc1Cl)c1cc(Br)ccc1O,?,/,/,/,/,-8%
CC(C)N(Cc1ccccc1)C(=O)c1cc2ccc3cccnc3c2[nH]1,11µM*,/,/,/,/,-38%
O=C1OCC/C1=C\NCCCCCCCCN/C=C1\CCOC1=O,4%,/,/,/,i,-27%
CC1(C(=O)NC2CCCC2)CCC(=O)N1CCOc1ccccc1 (configuration not stated),0%,/,/,-8%,i,5%
SMILES,TGFb SMAD3 inh,VP16 counter,RORgamma inh,ATXN2 expr inh,ATXN viability,HepG2 tox
COc1ccc(C2C=C(c3ccccc3)Nc3nc(NC(=O)/C=C/c4ccc(Cl)cc4)nn32)cc1 (configuration not stated),4%,/,/,2%,i,-37%
CCOC(=O)c1sc(N/N=C/c2cccc(C)c2)nc1C,-13%,?,7.9µM*,32%,i,-26%
Cc1cccc(C(=O)Nc2sc(C)c(-c3ccccc3)c2C#N)c1,-27%,?,?,69%,?,-16%
O=C(CN1C(=O)NC2(CCCC2)C1=O)OCc1ccc(Cl)cc1Cl,0%,/,/,7%,i,-2%
COc1cc(/C=C/c2cccc[n+]2C)ccc1OCC(=O)Nc1ccccc1C,1%,-8%,-8%,-1%,i,-3%
S=c1[nH]nc(Cc2cccs2)n1-c1ccccc1,5%,?,11µM*,1%,i,14%
CCN1c2ccccc2-c2nc(SCC(=O)Nc3cccc(C(F)(F)F)c3)ncc2S1(=O)=O,0%,/,/,-15%,?,-10%
COc1cc(C(=O)N/N=C/c2sc(=O)n(-c3ccccc3)c2Cl)cc(OC)c1OC,?,?,-20%,8%,?,-12%
Cc1cc(NC2CCCC2)n2ncc(-c3ccccc3)c2n1,80%,8.9µM*,7.1µM*,-30%,i,-21%
Cc1ccc(-c2nc(-c3ccccn3)no2)cc1[N+](=O)[O-],-37%,6.3µM*,10µM*,?,i,-54%
CCCCCn1c(=O)c2ccccc2n2c(=S)[nH]nc12,-22%,?,7.1µM*,/,i,-17%
COc1cccc(CNCCSc2nnnn2C)c1OCc1ccc(Cl)cc1,18µM*,/,/,?,i,0%
O=C(NC1CC2CCCC(C1)N2S(=O)(=O)c1ccccc1)c1ccccc1 (configuration not stated),1%,13µM*,?,-8%,i,9%
CC1CN(C(=S)NC(=O)c2ccc([N+](=O)[O-])cc2)CC(C)O1 (configuration not stated),10%,1.3µM*,0.45µM*,-36%,?,-8%
CCCCCCN1C[C@H](n2cc(C3CC3)nn2)[C@@H](O)C[C@@H]1c1ccccc1,?,/,/,?,?,-107%
COc1cccc(-n2nnnc2S(C)(=O)=O)c1,?,5µM*,3.2µM*,?,28µM*,-101%
O=c1c2ccccc2nc(-c2ccc(Cl)cc2)n1CCCOc1ccccc1F,2%,/,/,7%,i,-2%
CCN(CC)CCCNc1nc2cc(OC)c(OC)cc2c2nc(-c3ccccc3)nn12,?,?,10µM*,-12%,i,-90%
COc1ccc(O)c(/C=N/NC(=S)Nc2cccc(S(=O)(=O)N(C)C)c2)c1,?,?,?,?,i,12%

# Screens (PubChem)
